What all share (assay): protein domain microarray probed with biotinylated miRNA; Domain array: 20 mM Tris-HCl pH 7.4, 200 mM KCl, 0.2 mM EDTA, 0.05% NP40, 2 ug/ul heparin, overnight 4 C. ORF array: PBS pH 7.0 with RNase inhibitor, 100 ng RNA; high values mean tight binding
Common to all, as to conditions: ssRNA

In experiment [1] the target is RBM8A (Homo sapiens, UniProt Q9Y5S9).
Experiment [2] deals with T1, NOVA1(3) (Homo sapiens, UniProt P51513).
T1 sequence: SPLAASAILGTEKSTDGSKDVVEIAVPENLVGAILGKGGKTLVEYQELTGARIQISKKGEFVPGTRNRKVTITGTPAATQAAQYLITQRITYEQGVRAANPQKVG

Experiment [3] has as its target T2, SFRS2 (Homo sapiens, UniProt Q01130).
T2 sequence: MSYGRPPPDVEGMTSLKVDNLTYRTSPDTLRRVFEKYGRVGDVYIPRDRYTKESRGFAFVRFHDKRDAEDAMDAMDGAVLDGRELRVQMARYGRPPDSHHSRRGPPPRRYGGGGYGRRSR

Experiment [4] concerns the target T3, KHDRBS3 (Homo sapiens, UniProt O75525).
T3 sequence: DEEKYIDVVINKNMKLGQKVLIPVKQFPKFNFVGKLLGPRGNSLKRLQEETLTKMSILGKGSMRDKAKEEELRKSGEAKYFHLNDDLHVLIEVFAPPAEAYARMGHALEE

For experiment [5], the target named is T4, PGC-1 beta (Homo sapiens, UniProt Q86YN6).
T4 sequence: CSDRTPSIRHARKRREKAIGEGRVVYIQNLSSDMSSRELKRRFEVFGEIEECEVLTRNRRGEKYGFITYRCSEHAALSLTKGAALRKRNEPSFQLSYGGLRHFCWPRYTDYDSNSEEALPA

The target of experiment [6] is hnRNP E2(3) (Homo sapiens, UniProt Q15366).
Chain of hnRNP E2(3) (Q15366 269-365): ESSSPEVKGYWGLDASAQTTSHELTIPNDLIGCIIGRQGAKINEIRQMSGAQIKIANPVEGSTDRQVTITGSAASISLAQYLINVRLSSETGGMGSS
In experiment [7] the target is T5, RBM12(1-2) (Homo sapiens, UniProt Q9NTZ6).
T5 sequence: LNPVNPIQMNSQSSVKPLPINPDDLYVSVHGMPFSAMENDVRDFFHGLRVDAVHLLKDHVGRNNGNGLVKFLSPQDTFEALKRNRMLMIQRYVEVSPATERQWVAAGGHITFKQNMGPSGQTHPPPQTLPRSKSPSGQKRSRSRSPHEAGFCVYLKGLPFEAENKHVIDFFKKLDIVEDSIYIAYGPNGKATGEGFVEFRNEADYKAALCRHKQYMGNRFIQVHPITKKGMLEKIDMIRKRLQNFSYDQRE

Experiment [8] addresses RBMY1F (Homo sapiens, UniProt Q15415).
Experiment [9] deals with T6, PGC-1 alpha (Homo sapiens, UniProt Q9UBK2).
T6 sequence: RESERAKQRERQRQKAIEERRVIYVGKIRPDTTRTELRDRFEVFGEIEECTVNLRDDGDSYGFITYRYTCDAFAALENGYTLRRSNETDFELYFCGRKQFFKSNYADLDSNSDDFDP

In experiment [10] the target is T7, STRBP(2) (Homo sapiens, UniProt Q96SI9).
T7 sequence: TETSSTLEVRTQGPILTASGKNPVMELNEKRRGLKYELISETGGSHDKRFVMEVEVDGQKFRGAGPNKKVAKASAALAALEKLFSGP

Chain of RBMY1F (Q15415 1-110): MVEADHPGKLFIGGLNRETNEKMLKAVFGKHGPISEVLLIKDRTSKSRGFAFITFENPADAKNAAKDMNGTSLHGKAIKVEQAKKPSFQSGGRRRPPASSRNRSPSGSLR

Take UGAGGUAGUAGGUUGUAUAGUU: the binding signal in experiment [1] worked out at 23.6 ± 8.27 fluorescence intensity; in [2] it was 39 ± 1.15 fluorescence intensity; in [3] it was 464 ± 35 fluorescence intensity; in [4], 21.1 ± 1.79 fluorescence intensity; in experiment [5], 45.6 ± 6.99 fluorescence intensity; in [6], 23.4 ± 0.594 fluorescence intensity. Also, the binding signal is 321 ± 62.5 fluorescence intensity in [7] and 1000 ± 19 fluorescence intensity in experiment [8].
Regarding AGAGGUAGUAGGUUGCAUAGUU, the binding signal was determined as 530 ± 30.3 fluorescence intensity in [1]; 50.4 ± 6.92 fluorescence intensity in experiment [9]; 1990 ± 38.5 fluorescence intensity in experiment [2]; 1507 ± 5.18 fluorescence intensity in experiment [3]; 38.5 ± 2.51 fluorescence intensity in experiment [10]; 26.3 ± 5.34 fluorescence intensity in [4]. For the same sequence, the binding signal in experiment [5] was 196 ± 13.5 fluorescence intensity; in [6] it was 21.7 ± 1.28 fluorescence intensity; in experiment [7], 1270 ± 68.8 fluorescence intensity; in [8], 2241 ± 17.4 fluorescence intensity.
Take UGAGGUAGUAGGUUGUGUGGUU: the binding signal in experiment [1] amounted to 492 ± 15.8 fluorescence intensity; in experiment [9], 72.3 ± 6.39 fluorescence intensity; in experiment [2], 202.3 ± 0.523 fluorescence intensity; in experiment [3], 1219 ± 7.53 fluorescence intensity; in experiment [10], 83.8 ± 5.54 fluorescence intensity; in [4], 28.2 ± 0.368 fluorescence intensity. Moreover, the binding signal in experiment [5] turned out to be 385 ± 12.8 fluorescence intensity; in experiment [6], 20.3 ± 0.735 fluorescence intensity; in [7] it was 1210 ± 36.7 fluorescence intensity; in experiment [8], 1478 ± 10.7 fluorescence intensity.
As for CAGUGCAAUGAUGAAAGGGCAU, the binding signal is 194 ± 11.7 fluorescence intensity in experiment [1]; 52.5 ± 18.4 fluorescence intensity in experiment [9]; 735.5 ± 6.54 fluorescence intensity in [2]; 1100 ± 38.7 fluorescence intensity in [3]; 23.5 ± 3.87 fluorescence intensity in [4]; 78.9 ± 4.49 fluorescence intensity in [5]. Besides, the binding signal worked out at 21.9 ± 0.262 fluorescence intensity in experiment [6], 873 ± 45.6 fluorescence intensity in [7] and 1404 ± 5.42 fluorescence intensity in experiment [8].
On to UAGCUUAUCAGACUGAUGUUGA, for which the binding signal in [2] turned out to be 126.9 ± 0.87 fluorescence intensity; in experiment [3], 480 ± 21.9 fluorescence intensity; in [6], 20.9 ± 1.85 fluorescence intensity; in [7], 271 ± 62.1 fluorescence intensity; in experiment [8], 865 ± 36.1 fluorescence intensity.
In the case of UGAGGUAGUAGGUUGUAUGGUU, the binding signal stood at 462 ± 23.2 fluorescence intensity in experiment [1]; 61.6 ± 8.6 fluorescence intensity in experiment [9]; 111 ± 7.91 fluorescence intensity in experiment [2]; 1110 ± 31.5 fluorescence intensity in [3]; 56.6 ± 5.37 fluorescence intensity in experiment [10]; 22.9 ± 1.58 fluorescence intensity in experiment [4]. Further, the binding signal in experiment [5] stood at 260 ± 19.3 fluorescence intensity; in [6] it was 20.2 ± 0.297 fluorescence intensity; in experiment [7] it was 1230 ± 64.3 fluorescence intensity; in experiment [8], 1430 ± 254 fluorescence intensity.

These data come from publication PMC11574364.
